Our source for the binding signal values is paper PMC7819943, “Rice protein-binding microarrays: a tool to detect cis-acting elements near promoter regions in rice”.

Over roughly 68,000 sequences, “fluorescence intensity (a.u.)” has its median near 9,100; the highest 2% begin near 16,000. What follows is part of a selection rich in the highest values, with near analogues and random picks from the rest.

Sequence of OsWRKY34 (Q0JBA9 entry or part of it): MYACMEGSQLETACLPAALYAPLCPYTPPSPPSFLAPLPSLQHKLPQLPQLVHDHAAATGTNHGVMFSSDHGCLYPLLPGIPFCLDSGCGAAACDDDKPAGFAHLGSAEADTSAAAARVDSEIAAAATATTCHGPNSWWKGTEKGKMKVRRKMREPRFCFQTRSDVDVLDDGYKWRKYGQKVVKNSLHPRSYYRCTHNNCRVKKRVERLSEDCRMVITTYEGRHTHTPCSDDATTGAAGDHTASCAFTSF

In the experiment the target is OsWRKY34 (Oryza sativa, UniProt Q0JBA9 1-250). The experiment is described as follows: protein-binding microarray (RPBM); PBS, 2% BSA, 51.3 ng/ul salmon testes DNA, 50 uM zinc acetate, 200 nM TF, 25 C, 1 h; high values mean tight binding. Conditions: protein: recombinant; tags: N-terminal polyhistidine and DsRed monomer fusion (pET32a); label: CyDye5-dUTP incorporated in the synthesized complementary strand; 3' TTTTT single-stranded linker to array surface; dsDNA, one strand shown. An outline of the steps:
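Using Ni–NTA, transcription factors fused N-terminally to polyhistidine and DsRed were purified after expression in E. coli BL21-CodonPlus. These were incubated at 200 nM with a blocked, double-stranded custom Agilent array for 1 h at 25 °C in a buffer containing 50 µM zinc acetate, and the array was washed. The binding signal is per-feature fluorescence intensity (arbitrary units) on an Axon 4000B scanner.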
On to “GTTCAGTCACTCGCACGCTCGCTCGATCACCCGGCCGCCGCGGAGTCACCTAGTGCAG”, for which the binding signal was 10200 fluorescence intensity (a.u.). In the case of “CTTCTCTCCTCTCCGCTGTGGTTTCTTGCTGGTTCTTGGACGGAGTCACCTAGTGCAG” it was 10400 fluorescence intensity (a.u.); in that of “CGCCATCACTGCCAAGCTCGCCGGCTACATCGCCCGCGCCCGGAGTCACCTAGTGCAG”, 8040 fluorescence intensity (a.u.). To “CGCCAACTCAACGCTGAAGCCGCTGCCTCACCATCTCGTCCGGAGTCACCTAGTGCAG” belongs 8780 fluorescence intensity (a.u.); to “CGCATATATATCTCTCTTTGCATCTGTACTCATCGAATCTCGGAGTCACCTAGTGCAG”, 8640 fluorescence intensity (a.u.); to “ATCTAGGATACCGTTGACTTTTCGTACTAACATTTGACGTCGGAGTCACCTAGTGCAG”, 32800 fluorescence intensity (a.u.). Consider “TTTTAAACATGTTTGACCGTTCGTCTTATTCAAAAAATTTCGGAGTCACCTAGTGCAG”, for which the binding signal is 8310 fluorescence intensity (a.u.).

Regarding “GGTGGGTGGGCATTTGCAACAAAATAACTTACGGGGTGGACGGAGTCACCTAGTGCAG”, the binding signal is 17000 fluorescence intensity (a.u.). To “GGTGACTGATAATTATTATTTTCTTTGTTTCACATTATACCGGAGTCACCTAGTGCAG” belongs 14200 fluorescence intensity (a.u.). To “GAGATATCGTTGACTTTTAGCATAACATAGACCATTCAGCCGGAGTCACCTAGTGCAG” belongs 18300 fluorescence intensity (a.u.); to “TACGCGTTATTTGTTTTTCGCAGCGTTTCCTTTTTTTTTTCGGAGTCACCTAGTGCAG”, 9540 fluorescence intensity (a.u.). To “AAACGTCAAAAGACTCAAAACCCAAAACCCGCGTGCTGACCGGAGTCACCTAGTGCAG” belongs 8030 fluorescence intensity (a.u.). As for “CGCCGTTGACTTTTTAAAATTTGTTTGACCGTTCGTCTTACGGAGTCACCTAGTGCAG”, the binding signal is 30700 fluorescence intensity (a.u.).

For the sequence “GGTAAAACATGTTGGATTTTATTTTGGTGGGATGTGCAATCGGAGTCACCTAGTGCAG”, the binding signal is 9620 fluorescence intensity (a.u.). In the case of “ATCAACCAGTAATCAATTGACCAAGCGGTTCTTGCGCCTACGGAGTCACCTAGTGCAG” it was 9780 fluorescence intensity (a.u.); in that of “TTATGCATCGATATATACCACATGTCAACCGATGAATTCACGGAGTCACCTAGTGCAG”, 9490 fluorescence intensity (a.u.). As to “GCACAAGGCAGATGGAGGTTGTACAGCTATTATTATTTCACGGAGTCACCTAGTGCAG”, the binding signal is 8380 fluorescence intensity (a.u.). In the case of “GCCTCGCCCTCGCGTCGTCACCTCTCGCCATGGCCCACTACGGAGTCACCTAGTGCAG”, the binding signal was 9950 fluorescence intensity (a.u.).

Take “GGTCTTGTCTGTTGTGTTAGCCATTTGTACCAACTCATGACGGAGTCACCTAGTGCAG”: the binding signal was 12000 fluorescence intensity (a.u.). Take “ATTTGTCATTTTTTCTATGTGTATATGTTGTATTTTGAGCCGGAGTCACCTAGTGCAG”: the binding signal is 8430 fluorescence intensity (a.u.). In the case of “ACTCGTTGACCAAAGGGAGTGGAGTTTGAAAGGGTGGGAGCGGAGTCACCTAGTGCAG” it was 14600 fluorescence intensity (a.u.). In the case of “GTGATTGGATGGGTAGTGGAGACAGGTGGGAAAAATGAATCGGAGTCACCTAGTGCAG”, the binding signal is 8510 fluorescence intensity (a.u.). To “GCTTTTGAGTTGACAGCCACCGTTTTTAACCAACGCGCGACGGAGTCACCTAGTGCAG” belongs 8140 fluorescence intensity (a.u.).

On to “GTTTTAAAATGGTTGACACCGTTGACTTTTTAGCACGTGTCGGAGTCACCTAGTGCAG”, for which the binding signal is 30100 fluorescence intensity (a.u.). In the case of “GGGGAGGAATTATGGACTATTTGGATGGGCTTTTTTTACTCGGAGTCACCTAGTGCAG” it was 8030 fluorescence intensity (a.u.). Regarding “ATACTCTCATTTTTGTTTGCTCTATTCTTTGCTTTTAGAACGGAGTCACCTAGTGCAG”, the binding signal is 10200 fluorescence intensity (a.u.). To “TCCCCTTCGCCCTTCGTCGTCGTCGTCGTCGTCGTTCGTCCGGAGTCACCTAGTGCAG” belongs 8050 fluorescence intensity (a.u.); to “TCCCTTTTGAGTACCACTGCTGATATCTGGATGCCCGTCACGGAGTCACCTAGTGCAG”, 8080 fluorescence intensity (a.u.); to “TGTTTGACCGTTCGTCTTATTAAAATTTTTTTGTGAAATACGGAGTCACCTAGTGCAG”, 8610 fluorescence intensity (a.u.).

In the case of “CCCATGTTTTTTTTTCATATTTTGCAATCTTCGGTTTAAACGGAGTCACCTAGTGCAG”, the binding signal is 8520 fluorescence intensity (a.u.). Consider “TTAGTTTTGTTAGATCGTCGATTTTGATTAGTGCGTTTGACGGAGTCACCTAGTGCAG”, for which the binding signal was 9190 fluorescence intensity (a.u.). As for “GCCGTATTTGTTTTTTTGGGATTTGGGGTTTGGATACTTGCGGAGTCACCTAGTGCAG”, the binding signal is 18700 fluorescence intensity (a.u.). In the case of “CGCACCGTCGACTAGTCCCGTCCCGTCGCGCCGTTGCCTTCGGAGTCACCTAGTGCAG” it was 8590 fluorescence intensity (a.u.); in that of “GGGAGTCAAAGTAGACTTATTCTTCCCCAATCCATCTCAGCGGAGTCACCTAGTGCAG”, 8330 fluorescence intensity (a.u.). To “GCCTACTTAAATTACATTTCCGCACCCACACCACACACACCGGAGTCACCTAGTGCAG” belongs 11400 fluorescence intensity (a.u.). To “GCGGGCTGTTTTTTTCTTGCGGTTTGGTTTGGGATTTCTGCGGAGTCACCTAGTGCAG” belongs 17400 fluorescence intensity (a.u.).

Take “ATTTCGGATTTGTATGTATTGTGTTTTTTTAAAAAAAATTCGGAGTCACCTAGTGCAG”: the binding signal is 9880 fluorescence intensity (a.u.). In the case of “TTGATTTCTCTGAGTTTGTGTTCTTGGCATCATCATCATTCGGAGTCACCTAGTGCAG” it was 11400 fluorescence intensity (a.u.). In the case of “CATTACTTTTTTGGTGGACTTGCAAAAACATGGGCATTTTCGGAGTCACCTAGTGCAG” it was 8680 fluorescence intensity (a.u.); in that of “TCATCTGCTCCAAATTAAGCATTGCATCATCTACTCTGCCCGGAGTCACCTAGTGCAG”, 8390 fluorescence intensity (a.u.); in that of “TTTTAAAACTGCTGGGATTTTGCTTTCTGTTTCTTCAATGCGGAGTCACCTAGTGCAG”, 10900 fluorescence intensity (a.u.). In the case of “GGGTTGGGTGGGTGCTGTAATATGGGGAGATACTGACTACCGGAGTCACCTAGTGCAG” it was 19200 fluorescence intensity (a.u.). Consider “TCCTTGTGCCCACTTCTAGCTAGCTTCCAAGTTCCAACCACGGAGTCACCTAGTGCAG”, for which the binding signal is 13700 fluorescence intensity (a.u.).

Take “ATATTTGACGCCGTTGACTTTTTTAAACATGTTTGACCGTCGGAGTCACCTAGTGCAG”: the binding signal was 44400 fluorescence intensity (a.u.).
